# Reference: PubChem BioAssay
# The source made the active and inactive calls. Unless noted, how the calls were made is not given here.
# What was measured:
# [1] = compounds binding Alexa647 anti-His antibody – biochemical, small-molecule microarray, 635 nm fluorescence, artefact control for SMM control protein annotation, primary screen (AID 1128); settings: higher = more signal;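 further: score merges feature fluorescence with signal-to-noise for each printed compound spot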
# [2] = test system: Human papillomavirus type 1a E7 protein (residues 1-88); experiment: HPV1a E7 small-molecule binders, primary screen, biochemical, small-molecule microarray, residues 1-88, 635 nm (AID 1129); settings: small-molecule microarray binding, fluorescence 635 nm; higher = more signal
# [3] = target: Focal adhesion kinase 1 (Homo sapiens) (UniProt Q05397); experiment: PTK2 protein binding on printed compound slides – biochemical, small-molecule microarray, 635/667 nm fluorescence, BSA, DTT, primary screen (AID 1130); settings: 635 nm fluorescence, higher = more signal;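 further: composite of spot emission at 667 nm and signal to noise over triplicate slides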
# Focal adhesion kinase 1 (Homo sapiens), sequence (Q05397 whole entry, looked up): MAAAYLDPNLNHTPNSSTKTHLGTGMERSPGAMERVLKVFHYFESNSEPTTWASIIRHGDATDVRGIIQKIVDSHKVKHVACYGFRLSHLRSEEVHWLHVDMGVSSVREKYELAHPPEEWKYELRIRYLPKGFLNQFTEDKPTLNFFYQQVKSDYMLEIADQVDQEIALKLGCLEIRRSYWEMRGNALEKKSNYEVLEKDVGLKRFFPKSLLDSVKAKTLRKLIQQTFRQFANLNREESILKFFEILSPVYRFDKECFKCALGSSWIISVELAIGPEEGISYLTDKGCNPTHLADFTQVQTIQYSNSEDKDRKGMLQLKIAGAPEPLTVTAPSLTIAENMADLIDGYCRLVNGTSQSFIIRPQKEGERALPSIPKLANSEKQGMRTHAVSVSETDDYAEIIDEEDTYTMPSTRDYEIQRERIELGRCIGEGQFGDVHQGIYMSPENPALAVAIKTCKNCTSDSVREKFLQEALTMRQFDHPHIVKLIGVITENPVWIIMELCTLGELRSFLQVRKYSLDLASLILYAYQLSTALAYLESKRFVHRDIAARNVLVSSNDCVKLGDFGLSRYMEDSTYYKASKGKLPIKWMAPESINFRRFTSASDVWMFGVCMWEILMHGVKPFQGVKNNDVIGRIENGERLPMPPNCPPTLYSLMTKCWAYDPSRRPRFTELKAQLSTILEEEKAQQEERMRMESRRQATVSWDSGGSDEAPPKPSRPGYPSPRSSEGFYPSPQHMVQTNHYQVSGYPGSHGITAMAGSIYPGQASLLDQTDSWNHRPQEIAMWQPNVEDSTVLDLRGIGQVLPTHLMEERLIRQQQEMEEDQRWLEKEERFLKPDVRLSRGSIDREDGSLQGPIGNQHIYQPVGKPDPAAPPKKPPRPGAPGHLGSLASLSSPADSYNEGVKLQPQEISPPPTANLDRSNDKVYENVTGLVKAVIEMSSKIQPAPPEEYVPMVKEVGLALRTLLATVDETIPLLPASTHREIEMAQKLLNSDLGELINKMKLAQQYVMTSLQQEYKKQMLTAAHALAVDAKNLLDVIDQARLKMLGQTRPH
# [4] = test system: Fibrinogen (Alexa647-labelled); experiment: Alexa647-fibrinogen binding to printed small molecules – biochemical, small-molecule microarray, 635/667 nm fluorescence, artefact control for SMM control-protein annotation, profiling panel (AID 1131); settings: fibrinogen-A647 binding fluorescence, higher = more signal;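 further: z-score merges 667 nm fluorescence with per-spot signal-to-noise over triplicate slides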
# [5] = target: Follistatin (Homo sapiens) (UniProt P19883); experiment: FST protein binding to printed compounds – biochemical, small-molecule microarray, 635/667 nm fluorescence, primary screen (AID 1132); settings: 635 nm fluorescence, higher = more signal
# Follistatin (Homo sapiens), sequence (P19883 whole entry, looked up): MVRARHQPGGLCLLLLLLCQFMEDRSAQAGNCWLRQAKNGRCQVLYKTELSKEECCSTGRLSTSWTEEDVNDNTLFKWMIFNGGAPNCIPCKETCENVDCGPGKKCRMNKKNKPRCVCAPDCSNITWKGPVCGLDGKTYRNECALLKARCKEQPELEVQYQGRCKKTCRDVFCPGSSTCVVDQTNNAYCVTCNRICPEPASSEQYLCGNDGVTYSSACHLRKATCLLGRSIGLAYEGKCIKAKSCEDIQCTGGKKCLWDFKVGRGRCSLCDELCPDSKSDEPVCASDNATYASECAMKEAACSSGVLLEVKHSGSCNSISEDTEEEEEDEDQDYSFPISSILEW
# [6] = target: Fibroblast growth factor 2 (Homo sapiens) (UniProt P09038); experiment: basic fibroblast growth factor binding to printed compounds – biochemical, small-molecule microarray, 635/667 nm fluorescence, primary screen (AID 1133); settings: FGF2, fluorescence 635/667, higher = more signal
# Fibroblast growth factor 2 (Homo sapiens), sequence (P09038 whole entry, looked up): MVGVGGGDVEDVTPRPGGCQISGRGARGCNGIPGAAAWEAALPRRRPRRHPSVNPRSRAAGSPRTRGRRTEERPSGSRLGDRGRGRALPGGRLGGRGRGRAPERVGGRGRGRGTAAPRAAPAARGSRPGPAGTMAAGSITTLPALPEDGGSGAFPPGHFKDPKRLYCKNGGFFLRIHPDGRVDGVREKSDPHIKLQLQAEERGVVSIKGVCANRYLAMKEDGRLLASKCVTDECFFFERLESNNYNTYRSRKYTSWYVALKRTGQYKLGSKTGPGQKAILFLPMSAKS
# [7] = JC-1 mitochondrial potential readout, lung cancer cells – cell-based, A549, JC-1 fluorescence, basal, 24 h, 100 nL, profiling panel (AID 1138); settings: higher = more signal;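 further: A549 lung adenocarcinoma cells under basal conditions with no added stimulus; test concentration not given here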
# [8] = test system: Lefty1; experiment: Lefty1 protein binding to printed compounds – biochemical, small-molecule microarray, 635/667 nm fluorescence, primary screen (AID 1139); settings: fluorescence 635/667, higher = more signal
# [9] = test system: wheat germ agglutinin (Triticum aestivum), Alexa647-labelled; experiment: Alexa647-WGA lectin binding to printed small molecules – biochemical, small-molecule microarray, 635/667 nm fluorescence, artefact control for SMM control-protein annotation, profiling panel (AID 1140); settings: WGA-A647 binding, 635 nm fluorescence, higher = more signal;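 further: score merges 667 nm feature emission with signal to noise over triplicate slides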
# [10] = target: Luciferin 4-monooxygenase (Photinus pyralis) (UniProt P08659); experiment: inhibition of purified Photinus pyralis luciferase – biochemical, luminescence, purified enzyme, 2006 set, primary screen (AID 1141); settings: purified firefly luciferase, SteadyGlo luminescence, 30 min; higher = more signal, called active from +8 up or from −8 down;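 further: cell-free assay with purified firefly luciferase at 100 ng per well in PBS; test concentration not given here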
# Luciferin 4-monooxygenase (Photinus pyralis), sequence (P08659 whole entry, looked up): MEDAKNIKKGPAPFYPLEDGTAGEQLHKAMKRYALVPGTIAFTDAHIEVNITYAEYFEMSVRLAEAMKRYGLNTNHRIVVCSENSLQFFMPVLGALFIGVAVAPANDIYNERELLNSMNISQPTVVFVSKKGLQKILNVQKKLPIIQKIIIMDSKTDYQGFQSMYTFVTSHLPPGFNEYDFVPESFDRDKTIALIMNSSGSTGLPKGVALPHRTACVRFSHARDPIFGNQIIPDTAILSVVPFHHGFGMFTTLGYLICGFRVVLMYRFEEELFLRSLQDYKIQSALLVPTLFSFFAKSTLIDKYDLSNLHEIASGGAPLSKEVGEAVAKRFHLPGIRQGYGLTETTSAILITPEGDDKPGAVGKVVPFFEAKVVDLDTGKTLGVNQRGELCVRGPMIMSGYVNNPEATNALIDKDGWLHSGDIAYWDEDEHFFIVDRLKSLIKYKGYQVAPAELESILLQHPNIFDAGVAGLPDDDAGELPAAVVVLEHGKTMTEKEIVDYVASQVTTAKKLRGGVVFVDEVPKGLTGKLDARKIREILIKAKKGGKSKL
# [11] = test system: Wnt5a (protein binding on small-molecule microarray); experiment: small molecules binding Wnt5a protein – biophysical, small-molecule microarray, 635/667 nm fluorescence, primary screen (AID 1142); settings: 635 nm fluorescence, higher = more signal;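 further: fluorescence read at 667 nm with signal to noise per printed feature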
# [12] = ATP-based viability of Huh7 replicon cells – cell-based, CellTiter-Glo luminescence, basal, 48 h, cytotoxicity control for HCV replication inhibitor project, primary screen (AID 1143); settings: higher = more signal, called active from +8 up or from −8 down;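 further: Huh7 hepatoma cells carrying a hepatitis C replication reporter with no stimulus; test concentration not given here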
# [13] = Pseudomonas biofilm growth suppression – PAO1 strain, BacTiter-Glo luminescence, LB-PBS, primary screen (AID 1144); settings: P. aeruginosa PAO1 biofilm, 12 h, higher = more signal
# [14] = basal CRE-LacZ reporter activity in PC12 – cell-based, unstimulated, primary screen (AID 1145); settings: no forskolin, luminescence, 4.5 h, higher = more signal, called active from +8 up or from −8 down
# [15] = forskolin-driven CRE-LacZ activity in PC12 – cell-based, CRE-LacZ reporter, forskolin-stimulated, primary screen (AID 1146); settings: luminescence, 4.5 h, higher = more signal, called active from +8 up or from −8 down;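 further: PC12 cells with 6xCRE LacZ reporter stimulated by forskolin 10 µM; beta-galactosidase reporter signal reflecting CREB driven transcription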
# [16] = target: Streptavidin (Streptomyces avidinii) (UniProt P22629); experiment: compounds binding control protein streptavidin – biophysical, small-molecule microarray, 635/667 nm fluorescence, artefact control for SMM compound annotation, primary screen (AID 1147); settings: higher = more signal;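 further: signal reflects streptavidin binding to arrayed compounds as a control protein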
# Streptavidin (Streptomyces avidinii), sequence (P22629 whole entry, looked up): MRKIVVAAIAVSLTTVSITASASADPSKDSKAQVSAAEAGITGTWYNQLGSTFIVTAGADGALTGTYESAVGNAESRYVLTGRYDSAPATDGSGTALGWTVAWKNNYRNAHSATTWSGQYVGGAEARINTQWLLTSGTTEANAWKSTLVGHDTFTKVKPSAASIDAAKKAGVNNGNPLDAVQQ
# [17] = probe aInhba binding on compound microarray – biochemical, small-molecule microarray, 635/667 nm fluorescence, primary screen (AID 1148); settings: higher = more signal;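 further: score merges 667nm spot fluorescence with signal-to-noise for antibody binding to printed compounds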
# [18] = target: Torsin-1A (Homo sapiens) (UniProt O14656); experiment: TOR1A wild-type binding on microarray – cell lysate, small-molecule microarray, lysate, 635/667 nm, primary screen (AID 1149); settings: COS7 hTOR1A-WT lysate, 635 nm fluorescence, higher = more signal
# Torsin-1A (Homo sapiens), sequence (O14656 whole entry, looked up): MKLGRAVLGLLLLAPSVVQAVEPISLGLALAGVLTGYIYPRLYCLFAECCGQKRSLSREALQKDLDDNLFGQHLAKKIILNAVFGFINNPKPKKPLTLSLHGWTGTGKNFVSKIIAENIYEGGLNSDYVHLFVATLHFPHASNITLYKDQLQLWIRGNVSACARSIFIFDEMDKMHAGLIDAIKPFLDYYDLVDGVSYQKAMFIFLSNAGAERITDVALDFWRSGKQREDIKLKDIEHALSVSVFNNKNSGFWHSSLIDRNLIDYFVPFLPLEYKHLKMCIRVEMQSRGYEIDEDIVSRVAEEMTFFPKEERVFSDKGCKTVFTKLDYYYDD
# [19] = target: Torsin-1A (Homo sapiens) (UniProt O14656); experiment: torsin A mutant lysate binding on microarrays – cell lysate, small-molecule microarray, COS7 lysate, 635/667 nm fluorescence, primary screen (AID 1150); settings: COS7 hTOR1A mutant lysate, 635 nm fluorescence, higher = more signal;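 further: score pools 667 nm emission and signal to noise measuring lysate protein binding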
# [20] = test system: Sonic hedgehog protein (Shh); experiment: Sonic hedgehog microarray binding compounds – biochemical, small-molecule microarray, 635/667 nm fluorescence, primary screen (AID 1151); settings: 635 nm fluorescence, higher = more signal;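 further: Shh protein binding to compounds spotted on small-molecule microarray slides; score combines spot fluorescence intensity with signal-to-noise across triplicate slides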
SMILES,composite z-score [1],composite z-score [2],composite z-score [3],composite z-score [4],composite z-score [5],composite z-score [6],z-score [7],composite z-score [8],composite z-score [9],z-score [10],composite z-score [11],z-score [12],z-score [13],z-score [14],z-score [15],composite z-score [16],composite z-score [17],composite z-score [18],composite z-score [19],composite z-score [20]
O=C1[C@H]2[C@H]3[C@H](O)[C@H](O)CC(=NOCc4ccccc4)[C@H]3CC[C@H]2C(=O)N1c1ccc(F)cc1F,0.492,-0.0368,0.145,-0.898,-0.273,0.0342,-0.206,-0.0947,0.146,0.522 (inactive),-0.0542,-0.627 (inactive),-0.665 (inactive),-0.926 (inactive),-0.14 (inactive),-0.899,-0.536,-0.0184,-0.013,-0.311
COc1ccc(O[C@H]2C=C[C@@H](c3ccccc3)O[C@@H]2COC(=O)CCC(C)=NO[C@H](C)c2cn([C@@H]3COC[C@H]3O)nn2)cc1,1,0.225,0.149,0.517,0.368,0.459,-1.56,0.701,-0.151,0.884 (inactive),0.276,-3.36 (inactive),-1.39 (inactive),5.66 (inactive),0.867 (inactive),2.18,-0.103,0.249,0.419,0.754
CC[C@@H](c1ccccc1)n1c(=O)n2n(c1=O)[C@H]1[C@H](O)[C@@H]3O[C@@H]3C(=NOCC=C(C)CCC=C(C)C)[C@H]1CC2,0.592,1.1,0.301,0.417,0.708,0.55,0.0549,1.25,0.359,-0.726 (inactive),0.33,-1.53 (inactive),0.0433 (inactive),1.07 (inactive),0.889 (inactive),-0.124,-0.0963,0.216,0.366,1.88
O=C1[C@H]2[C@H]3[C@H](O)[C@H](O)CC(=NO[C@@H]4O[C@H](CO)[C@@H](O)[C@H](O)[C@H]4O)[C@@H]3CC[C@H]2C(=O)N1c1ccc(F)cc1F,0.537,0.534,-0.33,0.273,0.438,0.209,0.242,0.386,0.0553,0.523 (inactive),0.166,0.115 (inactive),0.593 (inactive),0.0711 (inactive),0.767 (inactive),0.38,-0.0719,0.851,1.1,0.51
